# Test results: PubChem BioAssay AID2313 (Broad Institute, 2010)
# The campaign covered roughly 22,000 compounds. About 460 (2.1%) were called active. Inconclusive results (about 2%) are left out. Shown is part of a subset that was picked to be rich in actives. A number with no mark means an inactive call.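 Rule for the calls: active = mean inhibition across valid replicates above about 65% (limit read from the data); inconclusive = mean under the limit, yet half or more replicates past it; inactive = the rest.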
# Assay: Shh-driven Gli reporter inhibition – luminescence, Shh-LIGHT2 cells, Gli-luciferase, primary screen (AID 2313);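 note: pathway switched on by Shh-conditioned medium diluted 1 in 25 in low serum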
# Conditions: 30 h, hits give high values
row,SMILES,inhibition
1,CN(C)C(=O)Oc1cc(OC(=O)N(C)C)cc(C(O)CNC(C)(C)C)c1 (stereo not given),33.4%
2,C[C@@H]1O[C@@H](O[C@@H]2C=C3CC[C@@H]4C(C[C@@H](O)[C@]5(C)[C@@H](c6ccc(=O)oc6)CC[C@]45O)[C@@]3(C)CC2)[C@H](O)[C@H](O)[C@H]1O[C@@H]1O[C@H](CO)[C@@H](O)[C@H](O)[C@H]1O (stereo not given in full),-37.6%
3,C=CC(C)(C)c1cc2cc3c(cc2oc1=O)O[C@H](C(C)(C)O)C3,-36.2%
4,CC=C1CN2C3CC1C1(C(=O)OC)C2CC2(c4ccccc4N(C)C32)C1O (stereo not given),11.9%
5,CCCCC/C=C\C/C=C\C/C=C\C/C=C\CCCCCC(=O)NCCO,-36.6%
6,C[C@H]1CCC/C=C/C2C[C@H](O)C[C@H]2[C@H](O)/C=C\C(=O)O1 (stereo not given in full),107% (active)
7,c1ccc2c(c1)[I+]c1ccccc1-2,88.8% (active)
8,CC(C)Nc1nc(Cl)nc(NC(C)C)n1,-55.8%
9,COc1c(C(C)C)cc2c(c1O)[C@@]1(C(=O)O)CCCC(C)(C)C1CC2 (stereo not given in full),-14.7%
10,O=C(c1ccccc1)C12CN3CN(CN(C3)C1)C2,-5.62%
11,CC(C)[C@@]1(NC(=O)[C@@H]2CC3c4cccc5[nH]cc(c45)C[C@H]3N(C)C2)O[C@@]2(O)[C@@H]3CCCN3C(=O)[C@H](Cc3ccccc3)N2C1=O (stereo not given in full),21.5%
12,COC(/C=C/CC/C=C/C(=O)O)C(O)C(C)C(O)/C(C)=C/C(C)C(=O)CCCC1CC(=O)NC(=O)C1 (stereo not given),-22.8%
13,CC(C)c1c(CN(C)C(C)Cc2ccccc2)n(C)n(-c2ccccc2)c1=O (stereo not given),-38.5%
14,CCCCC/C=C\C/C=C\C/C=C\CCCCCCC(=O)NCCO,-2.94%
15,CCCCCCCCCCCCCC(=O)O[C@@H]1[C@@H](C)[C@@]2(O)[C@@H](C=C(CO)C[C@]3(O)C(=O)C(C)=C[C@@H]23)[C@@H]2C(C)(C)[C@]12OC(C)=O,87% (active)
